The structures appear in SMILES notation. Several values for one entry are separate records, joined by “and”; a condition that tells them apart may be missing. Equal values may be shown once. About 83,000 compounds went through this panel and 20% of them were active in at least one assay; those are over-represented in the sample as a whole.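 For each line, cells grew in 96-well plates with the test compound present at a single concentration for 48 hours.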 Unmarked numbers belong to inactive results. Activity calls are given as the source filed them. How the source made its calls: active means growth percent below 10; inactive means the rest.

This assay deals with HL-60(TB) leukemia. The assay can be described thus: NCI-60 one-dose screen, 48 h (100 = growth as untreated, 0 = no growth, -100 = all killed). The note with it: 10 µM unless noted.
With `O=C(O)c1[nH]c(=O)[nH]c(=O)c1[N+](=O)[O-]`, the growth was 127%. The result for `COc1ccc(-c2cnc(N)nc2-c2ccc(OC)cc2O)cc1` reads 79%; that for `COc1cc(NC2CCC(=O)N2c2ccc(Cl)cc2Cl)cc(OC)c1OC` (centres undefined), -3.13% (active).

Regarding `COc1ccc2c(c1)sc1nc(-c3ccccc3)c(-c3ccc(O)c(OC)c3)n12`, the growth is 44.2%. In the case of `c1cnc2[nH]cc(-c3csc(-c4cn(CCCN5CCOCC5)c5ccccc45)n3)c2c1` it was 35.8%; in that of `O=c1c2cc(F)ccc2oc2c(NCCNCCO)nc3ccccc3c12`, 70.5%; in that of `COc1cc(-c2cncn2-c2ccc(-c3nc4ccc(F)cc4s3)cc2)ccc1F`, 53.1%. The result for `Clc1cnc(Nc2ccc(OCCN3CCCC3)cc2)nc1NCc1ccco1` reads -26.5% (active). The result for `Cc1ccc(/C=C/c2c(C(=O)/C=C/c3ccc(C(F)(F)F)cc3)c(C)nc3ccccc23)cc1` reads -41.3% (active); that for `CC(=O)N1CC(=O)NC1=S`, 103%.

In the case of `COc1cc(C)c(C2C(C#N)=C(N)Oc3n[nH]c(-c4cccs4)c32)cc1C(C)C` (centres undefined), the growth is 66.2%. In the case of `CC(C)(C)CC(C)(C)c1ccc(OCCO)cc1`, the growth was 91.5%.

As for `O=C(Nc1ccc(F)cc1)c1ccccc1`, the growth is 97.5%. In the case of `CCCCOC(=O)OCc1cc(=O)c(O)co1` it was 95.2%; in that of `CCOC(=O)/C=C1\S/C(=N\Nc2cc(=O)[nH]c3ccc(Cl)cc23)N(c2ccccc2)C1=O`, 0.175% (active). In the case of `COc1ccc(OC)c(NCC(=O)n2nc(/C=C\c3ccc(O)c(OC)c3)cc2/C=C\c2ccc(O)c(OC)c2)c1` it was -8.64% (active); in that of `Nc1c(O)c(S(=O)(=O)O)c(O)c2c1C(=O)c1ccccc1C2=O`, -8.61% (active). The result for `COc1ccc2c(c1)[n+]([O-])c(C#N)c(NC(=O)c1ccco1)[n+]2[O-]` reads 108%. `O=C1Nc2ccc(Br)cc2/C1=N/c1n[nH]c(=S)s1`: the growth is 99.2%. The result for `NNCCc1ccccc1` reads 107% and 98.2%. The result for `N#CC1=C(N)Oc2cc(N)ccc2C1c1cccnc1` (centres undefined) reads 96.6%; that for `O=Nc1c(O)c(Cl)cc2ccccc12`, 42.7%. Take `Cc1ccc(-n2nnc3c(sc4ccccc43)c2=O)cc1`: the growth was 92.9%. The result for `C=CCn1c(SCC(=O)Nc2ccc(C(=O)/C=C/c3cc(OC)c(OC)c(OC)c3)cc2)nnc1-c1ccccc1` reads 71.8%; that for `O=C1C=CC(=O)N1c1ccc2ccccc2c1`, 83.9% and 88.8%. In the case of `Cc1ccc(Cc2cnc(NC(=O)c3cc(Br)cs3)s2)cc1` it was 8.08% (active).

With `COc1cc(-c2nn(-c3cccc(NC(=O)NCCNC(=O)c4ccccc4)c3)cc2-c2ccncc2)ccc1Cl`, the growth is -8.76% (active).

For the molecule `C=CCn1c(SCC(=O)NCc2cc(C)c(O)c(C)c2)nc2ccc(Cl)cc2c1=O`, the growth is 94.4%. The result for `CN1CCN(c2ccc(NC(=O)c3cncnc3Nc3ccc(OCc4ccccn4)c(Cl)c3)cc2)CC1` reads -57.9% (active); that for `C[C@]12CC[C@@H]3c4ccc(O)c([N+](=O)[O-])c4CC[C@H]3[C@@H]1CCC2=O`, 93.7%. The result for `Oc1ccc(-c2nnc3c4[nH]ccc4ncn23)cc1` reads 106%; that for `COc1ccc(C2=C(c3cn(C)c4ccccc34)C(=O)OC2)cc1OC`, 7.26% (active); that for `Cc1ccc(-n2c(-c3cc4c([nH]c5ccccc54)c(-c4cccc(O)c4)n3)n[nH]c2=S)cc1`, 2.59% (active).

With `Brc1ccc(-n2cc(-c3nn[nH]n3)c(-c3cccs3)n2)cc1`, the growth is 104%. In the case of `O=c1[nH]c(=S)[nH]c(=O)n1Cc1cccc2ccccc12` it was 101%; in that of `N#Cc1cccc(F)c1`, 76.2%. In the case of `O=C(N/N=C1\c2ccccc2-c2cccc(C(=O)O)c21)c1ccc(O)cc1` it was 103%; in that of `Cc1[nH]c(=O)[nH]c(=O)c1Br`, 129%. The result for `OC(CNC1CCCC1)Cn1c2ccccc2c2ccccc21` (centres undefined) reads -47.3% (active).

The record behind these values is PubChem BioAssay (NCI).
